Here are results for 16 molecules from PubChem BioAssay (NCI).

Among the test systems are T-47D breast; BT-549 breast; MDA-MB-435 melanoma; SW-620 colon; MCF7 breast; HCT-116 colon; HCC-2998 colon; KM12 colon.
What all share (test): NCI-60 one-dose screen, 48 h (100 = growth as untreated, 0 = no growth, -100 = all killed)
Common to all, as to conditions: 10 µM

The structures appear in SMILES notation. About 83,000 compounds went through this panel and 20% of them were active in at least one assay; those are over-represented in the sample as a whole.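 In brief: 96-well plates, 48 h treatment, single concentration, percent growth endpoint.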 Unmarked numbers belong to inactive results. The source made the active and inactive calls. The calls were made as follows: active = growth percent below 10; inactive = the rest.

In the case of `CCNCC(=O)Nc1ccc(C(=O)OCC)cc1`, the growth in the experiment on T-47D breast was 92.9%; with BT-549 breast, 102%; in the experiment on MDA-MB-435 melanoma, 102%; in the experiment on SW-620 colon it was 97.2%; with MCF7 breast it was 99.6%; with HCT-116 colon it was 96%. For the same molecule, the growth with HCC-2998 colon is 98.7%; in the experiment on KM12 colon, 95.9%.
Regarding `CCC(c1ccc(OC)cc1)C(CC)c1ccc(O)c(CN2CCN(C)CC2)c1` (stereo not drawn), the growth is 39.1% in the experiment with T-47D breast; 76.9% with BT-549 breast; 33.5% with MDA-MB-435 melanoma; 16.6% in the experiment on SW-620 colon; 50.9% with MCF7 breast; 29.1% in the experiment with HCT-116 colon. Further, the growth in the experiment with HCC-2998 colon was -1.52% (active); with KM12 colon, 53.9%.
Turning to `Cc1ccc(NCCN(C)CC(C)O)c2c(=O)c3ccccc3sc12` (stereo not drawn), the growth with T-47D breast was 85.2%; in the experiment on BT-549 breast, 84.4%; in the experiment on MDA-MB-435 melanoma, 30%; with SW-620 colon, 23.6%; in the experiment on MCF7 breast it was 20%; with HCT-116 colon, 18.5%. Moreover, the growth in the experiment on HCC-2998 colon was 15.4%; with KM12 colon, 44.9%.
As to `CC(C)(C)c1ccc(S(=O)(=O)N[C@H]2CC[C@H]3[C@@H]4CCc5cc(OS(=O)(=O)O)ccc5[C@H]4CC[C@]23C)cc1`, the growth in the experiment on T-47D breast is 19.9%; in the experiment on BT-549 breast, 47.5%; in the experiment with MDA-MB-435 melanoma, 49.9%; with SW-620 colon it was 56.6%; with MCF7 breast, 15.3%; in the experiment with HCT-116 colon, 26.8%. Besides, the results for the growth with HCC-2998 colon and with KM12 colon were 73.2% and 40.9%, respectively.
For the molecule `OCC1OC(n2cnc3c(NCc4ccco4)ncnc32)C(O)C1O` (stereo not drawn), the growth with T-47D breast is 8.92% (active); with BT-549 breast, -23% (active); in the experiment with MDA-MB-435 melanoma, 17.2%; in the experiment on SW-620 colon it was 18.8%; in the experiment on MCF7 breast, -13.1% (active); in the experiment with HCT-116 colon, 1.81% (active). Further, the growth is 23.7% with HCC-2998 colon and 62.8% in the experiment with KM12 colon.
As to `C=C(NC(=O)C(=C)NC(=O)c1csc(C2=NC3c4csc(n4)C4NC(=O)c5csc(n5)C(C(C)(O)C(C)O)NC(=O)C5CSC(=N5)C(=CC)NC(=O)C(C(C)O)NC(=O)c5csc(n5)C3(CC2)NC(=O)C(C)NC(=O)C(=C)NC(=O)C(C)NC(=O)C(C(C)CC)NC2C=Cc3c(C(C)O)cc(nc3C2O)C(=O)OC4C)n1)C(N)=O` (stereo not drawn), the growth is 40.4% in the experiment with T-47D breast; 0.0683% (active) in the experiment with BT-549 breast; 4.84% (active) in the experiment with MDA-MB-435 melanoma; 1.83% (active) in the experiment on SW-620 colon; 16.7% in the experiment with MCF7 breast; -70.9% (active) in the experiment with HCT-116 colon. The growth is 79.3% in the experiment on HCC-2998 colon and 28.3% with KM12 colon.
As to `CCOC(=O)c1cc(C(=O)c2cc(OC)cc(OC)c2)n2nc(C)ccc12`, the growth was 43.9% with T-47D breast; 48.7% with BT-549 breast; -16.2% (active) with MDA-MB-435 melanoma; 17.8% in the experiment with SW-620 colon; 20.8% with MCF7 breast; 25.2% with HCT-116 colon. The growth is 54.1% with HCC-2998 colon and 29.4% in the experiment on KM12 colon.
For `CC(C)(C)OC(=O)N1CCc2c(sc3ncnc(N/N=C/c4cccc(Br)c4)c23)C1`, the growth in the experiment with T-47D breast is 20.2%; in the experiment on BT-549 breast, 79.4%; in the experiment with MDA-MB-435 melanoma, 34.3%; with SW-620 colon it was 41.1%; with MCF7 breast, 5.3% (active); in the experiment with HCT-116 colon, 29.6%. For the same molecule, the values for the growth with HCC-2998 colon and with KM12 colon were 42.6% and 62.3%, respectively.
With `OCC1OC2C(NC(=S)N2c2ccccc2)C(O)C1O` (stereo not drawn), the growth in the experiment on T-47D breast is 108%; with BT-549 breast, 106%; in the experiment on MDA-MB-435 melanoma, 98.3%; in the experiment with SW-620 colon, 98.4%; in the experiment with MCF7 breast it was 103%; with HCT-116 colon, 111%. The figures for the growth in the experiment on HCC-2998 colon and in the experiment on KM12 colon were 104% and 103%, respectively.
As to `O=C(CCNC(=O)c1nc(-c2ccccc2)n(-c2ccc(Cl)cc2)n1)NO`, the growth with T-47D breast is 78.7%; with BT-549 breast, 115%; in the experiment on MDA-MB-435 melanoma it was 106%; in the experiment with SW-620 colon, 106%; in the experiment with MCF7 breast, 102%; in the experiment with HCT-116 colon, 94%. The figures for the growth in the experiment on HCC-2998 colon and in the experiment on KM12 colon were 93.5% and 93.7%, respectively.
Turning to `CCn1c(CSc2nc3ccccc3c(=O)n2CCc2ccccc2)n[nH]c1=S`, the growth is 73.3% in the experiment with T-47D breast; 72.3% in the experiment on BT-549 breast; 84.8% in the experiment with MDA-MB-435 melanoma; 97.5% in the experiment on SW-620 colon; 84% in the experiment with MCF7 breast; 65.5% with HCT-116 colon. For the same molecule, the growth is 99% in the experiment with HCC-2998 colon and 92.3% with KM12 colon.
Turning to `COc1cccc(C2C(C#N)=C(N)Oc3cc(N)ccc32)c1` (stereo not drawn), the growth was 10.4% in the experiment with T-47D breast; 47.3% in the experiment on BT-549 breast; -30.5% (active) in the experiment with MDA-MB-435 melanoma; 18.7% in the experiment on SW-620 colon; 12.1% with MCF7 breast; 23.2% in the experiment on HCT-116 colon. Moreover, the growth is 39.1% with HCC-2998 colon and 24.6% in the experiment with KM12 colon.
As to `COc1ccccc1-n1c(-c2sc(NC(C)=O)nc2C)n[nH]c1=S`, the growth in the experiment with T-47D breast was 106%; with BT-549 breast it was 93.8%; in the experiment on MDA-MB-435 melanoma, 105%; in the experiment with SW-620 colon, 108%; in the experiment on MCF7 breast it was 97.5%; in the experiment on HCT-116 colon, 98.3%. Further, the growth with HCC-2998 colon and in the experiment with KM12 colon was 108% in each case.
With `O=C(NCCNC(=O)c1ccc(F)cc1)Nc1ccc(-n2cc(-c3ccncc3)c(-c3ccc(Cl)c(O)c3)n2)cc1`, the growth is 30.1% in the experiment on T-47D breast; -24.5% (active) in the experiment with BT-549 breast; -5.7% (active) with MDA-MB-435 melanoma; 15.1% in the experiment with SW-620 colon; 3.7% (active) in the experiment on MCF7 breast; -24.2% (active) in the experiment with HCT-116 colon. The growth was -28.4% (active) with HCC-2998 colon and 0.713% (active) in the experiment on KM12 colon.
For `O=C(CCCCCCC(=O)Nc1ccccc1)NO`, the growth in the experiment with T-47D breast was -12.6% (active); in the experiment on BT-549 breast, 53.9%; in the experiment with MDA-MB-435 melanoma it was -22% (active); with SW-620 colon, -25.7% (active); in the experiment with MCF7 breast, 9.87% (active); with HCT-116 colon, 4.45% (active). The growth with HCC-2998 colon is 0.434% (active); with KM12 colon, 14.4%.
Consider `CN1CCN(CC(=O)Nc2cccc(-n3cc(-c4ccncc4)c(-c4ccc(Cl)c(O)c4)n3)c2)CC1`, for which the growth with T-47D breast was 61.3%; with BT-549 breast, 36.6%; in the experiment on MDA-MB-435 melanoma it was -47.5% (active); in the experiment with SW-620 colon, 20.8%; in the experiment on MCF7 breast, 15.2%; in the experiment on HCT-116 colon it was 17.3%. Also, the growth in the experiment on HCC-2998 colon is 85.6%; in the experiment on KM12 colon it was 26.1%.
